APE1 inh-1 = inhibitors of human APE1 endonuclease | Potency, µM (series often up to 65.8 µM), hits mostly inhibitors | 350,000 tested, 0.35% active | P27695 | recombinant APE1, TAMRA/BHQ-2 abasic DNA cleavage fluorescence; note: nearly all actives have a fitted effect of over 55% in size
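Readout is kinetic fluorescence (ex 525, em 598 nm) from cleavage of 50 nM TAMRA/BHQ-2 THF abasic duplex by 0.75 nM APE1, compound added 15 min beforehand at RT.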
RECQ1 helicase = inhibitors of human RECQ1 DNA helicase; Potency, µM (highest dose often 57.3 µM), usual class: inhibitors; P46063; RECQ1 DNA unwinding, red fluorescence kinetic read; 240,000 tested, 0.54% active; note: nearly all actives have a fitted effect of over 30% in size
Target sequence (P46063 whole entry, looked up): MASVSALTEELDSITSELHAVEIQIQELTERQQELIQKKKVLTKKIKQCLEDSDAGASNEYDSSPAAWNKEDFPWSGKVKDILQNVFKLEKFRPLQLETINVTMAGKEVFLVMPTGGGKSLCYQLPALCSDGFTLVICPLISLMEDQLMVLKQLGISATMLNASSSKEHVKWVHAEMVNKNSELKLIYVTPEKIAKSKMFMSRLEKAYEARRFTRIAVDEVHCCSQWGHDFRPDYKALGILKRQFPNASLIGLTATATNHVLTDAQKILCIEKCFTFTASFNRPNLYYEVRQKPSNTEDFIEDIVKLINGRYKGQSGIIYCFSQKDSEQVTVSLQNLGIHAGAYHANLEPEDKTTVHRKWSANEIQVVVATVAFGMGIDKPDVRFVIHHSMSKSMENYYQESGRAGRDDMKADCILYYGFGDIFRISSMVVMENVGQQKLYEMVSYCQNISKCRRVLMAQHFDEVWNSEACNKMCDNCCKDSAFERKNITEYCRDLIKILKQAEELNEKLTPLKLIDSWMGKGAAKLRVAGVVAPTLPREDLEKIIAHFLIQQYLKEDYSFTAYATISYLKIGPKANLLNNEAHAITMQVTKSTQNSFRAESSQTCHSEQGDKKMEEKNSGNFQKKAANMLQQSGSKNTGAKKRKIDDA
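50 nM RECQ1T1 preincubated 15 min with compound in Tris pH 8.0 buffer with MgCl2, DTT, Tween-20 and 2.5 ug/ml poly(dI-dC); started with 200 nM TAMRA/BHQ-2 forked duplex and 2 mM ATP. Unwinding read as fluorescence (525/598 nm), two reads 2 h apart.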
ERG-DNA inh = blocks human ERG Ets domain binding to DNA | P11308 | fluorescence polarization, His-ERG Ets domain / labelled DNA | Potency, µM (titrated, usually from 76.9 µM), actives largely listed as inhibitors | 370,000 tested, 0.028% active | AID 624246; active = well fitted inhibition curve with a large enough effect in the polarisation, with a control signal flat; inconclusive = small, poorly fitted or top-dose-only effect, or effect the other way, or a change in a side signal; inactive = no such curve, though single readings can be large or run the other way; the % refers to the polarisation;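 note: polarization taken with two DNA probes labelled with fluorescein and Texas red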
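His-tagged ERG Ets domain (1 uM in the protein solution; 300mM KCl, 50mM Tris-HCl, 1mM EDTA, 1mM DTT, pH 7.5) received compound, then a probe mix of 5 nM fluorescein-DNA and 100nM Texas-615-DNA. Fluorescence polarization was read for both dyes.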
BLM inh = Bloom syndrome helicase (human) inhibition; Potency, µM (top dose mostly 56.1 µM), usual class: inhibitors; P54132; 350,000 tested, 0.2% active; recombinant BLM DNA unwinding, fluorescence dequenching; note: nearly all actives have a fitted effect of over 35% in size
WRN helicase inh = blocks human WRN helicase | AID 651768 | WRN helicase unwinding, fluorescent forked duplex, kinetic | Q14191 | Potency, µM (top dose mostly 114 µM), hits mostly inhibitors | 360,000 tested, 0.46% active; note: nearly all actives have a fitted effect of over 55% in size
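Enzyme (20 nM final) and test compound sit together 15 min at room temperature before substrate addition. Substrate is a single-forked duplex oligonucleotide (100 nM) labelled with fluorophore and quencher, with 2 mM ATP; helicase unwinding raises red fluorescence, read kinetically.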
GCN5L2 inh = inhibitors of human GCN5L2 histone acetyltransferase. 390,000 tested, 0.21% active. Q92830. Potency, µM (doses to about 58.9 µM), usual class: inhibitors. GCN5L2 HAT assay, ThioGlo1 CoA-SH fluorescence. AID 504327
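qHTS, 1536-well. 20nM enzyme, pH 7.5 HEPES/EDTA/Tween-20 buffer; 15 min compound preinc., RT. Start: 75uM H3(1-25), 70uM AcCoA, 50uM ThioGlo1. Read Ex340/Em540 at t=0 (autofluorescence flag) and t=20 min.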
APE1 dye cs = DNA dye displacement counter-screen activity. shares compounds with APE1 inh-1. DNA fluorescent dye displacement counterscreen, fluorescence. Potency, µM (titrated, usually from 28.5 µM), hits mostly inhibitors. 480 tested, 7% active. AID 2564;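 note: loss of thiazole orange fluorescence as the dye is displaced from duplex DNA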
Endo IV inh = Endo IV (E. coli) inhibition counter-screen; E. coli Endo IV, fluorogenic AP-site DNA cleavage; shares compounds with APE1 inh-1; Potency, µM (doses to about 27.1 µM), usual class: inhibitors; 560 tested, 4% active
APE1 inh-2 = confirmation of inhibitors of human APE1 endonuclease | Potency, µM (highest dose often 57.1 µM), most hits filed as inhibitors | shares compounds with APE1 inh-1 | AID 2572 | 750 tested, 44% active | purified APE1, fluorogenic abasic-site DNA cleavage; note: nearly all actives have a fitted effect of over 30% in size
APE1 FP = APE1 (human) DNA binding inhibition, fluorescence polarization | AID 2573 | shares compounds with APE1 inh-1 | APE1 binding to TAMRA-labelled double-stranded DNA, fluorescence polarization displacement | Potency, µM (titrated, usually from 28.5 µM), actives largely listed as inhibitors | 480 tested, 7% active
A number is an active result; i = inactive; ? = inconclusive; nt = no result given; ! = not active in a repeat; [ ] = remark or other dose. Compounds with a hit are over-represented: about 0.88% of the library has one in this group of screens. Unless noted, calls come from the whole dose curve; as a rule, active = well fitted curve in the direction sought with a large enough effect; inconclusive = small, poorly fitted or top-dose-only effect, or another doubt; inactive = no such curve, though single readings can be large; an effect the other way counts as inactive or inconclusive.

SMILES	APE1 inh-1	RECQ1 helicase	ERG-DNA inh	BLM inh	WRN helicase inh	GCN5L2 inh	APE1 dye cs	Endo IV inh	APE1 inh-2	APE1 FP
CCCC[C@H](NC(=O)[C@H](CC(C)C)NC(=O)[C@@H](Cc1c[nH]c2ccccc12)NC(=O)[C@H](Cc1ccccc1)NC(=O)[C@@H](Cc1c[nH]c2ccccc12)NC(=O)[C@H](CC(N)=O)NC(=O)[C@@H](Cc1c(Cl)cccc1Cl)NC(=O)[C@@H]1CCCN1C(=O)[C@H](Cc1ccccn1)NC(=O)[C@@H]1CCCN1C(=O)[C@H](N)CCCCNC(=O)c1cccnc1)C(N)=O	i	i	nt	i	nt	i	nt	nt	nt	nt
CCOc1ccc(NC(=O)C2CCN(S(=O)(=O)c3c(C)noc3/C=C/c3cccs3)CC2)cc1	nt	nt	i	i	nt	i	nt	nt	nt	nt
Cc1cc(Cl)c2oc(C(=O)N(C)Cc3ccon3)c(C)c2c1	i	nt	i	i	i	i	nt	nt	nt	nt
O=c1c(O)c(-c2ccc(O)cc2O)oc2cc(O)cc(O)c12	14.1µM	7.08µM	nt	i	nt	?	nt	i	i	nt
Cc1cc2nc(-c3ccc(SCc4ccc(C(=O)O)cc4)nc3)[nH]c2cc1C	i	i	i	?	?	?	nt	nt	39.8µM	nt
Cc1ccc(-c2nc(NCCCO)c3ccccc3n2)cc1	i	nt	i	i	i	i	nt	nt	nt	nt
CC1OC(OCC2OC(Oc3c(-c4ccc(O)cc4)oc4cc(O)cc(O)c4c3=O)C(O)C(O)C2O)C(O)C(O)C1O (centres undefined)	3.55µM	?	i	i	?	i	?	i	3.16µM	i
[O][C@H]1[C@@H](O)[C@@H](CO)O[C@@H](O[C@@H]2[C@@H]3OC[C@H]2O[C@H](O[C@@H]2[C@@H](O)[C@H](C[C@@H]4[C@@H]5OC[C@H]4O[CH][C@@H]5O)O[C@H](CO)[C@@H]2OS(=O)(=O)O)[C@@H]3OS(=O)(=O)O)[C@@H]1O	10µM	3.98µM	nt	?	nt	i	i	i	7.08µM	i
CC(=O)c1ccc(NC(=O)c2ccc3nc(-c4ccco4)c(-c4ccco4)nc3c2)cc1	?	8.91µM	i	15.8µM	25.1µM	?	8.91µM	?	3.98µM	i
Cc1ccc2nc(CSc3nnc(-c4ccco4)o3)cc(=O)n2c1	22.4µM	?	i	?	i	i	i	i	i	i
Cc1c(Cl)cccc1NC(=O)CSc1nc(=O)n(CCCN2CCOCC2)c2c1CCCC2	nt	nt	nt	nt	i	nt	nt	nt	nt	nt
CCCOC(=O)CCCN1C(=O)/C(=C2\SC(=S)N(CCCC(=O)OCCC)C2=O)SC1=S	i	i	i	i	i	i	nt	nt	nt	nt
CC1(C)OC(=O)C(=Cc2ccc(-c3ccc(Cl)c(C(=O)O)c3)o2)C(=O)O1	22.4µM	i	i	i	44.7µM	?	i	i	?	i
CCOc1ccc(NC(=O)CSc2nc3ccsc3c(=O)n2CCCCC(=O)O)cc1	nt	nt	nt	nt	i[11.6 µM]	nt	nt	nt	nt	nt
Cc1ccc(N2NC(=O)/C(=C/c3ccc(-c4ccc(Cl)c(C(=O)O)c4)o3)C2=O)cc1C	i	i	i	i	i[11.6 µM]	i	nt	nt	nt	nt
CC1OC(OC2C(Oc3c(-c4ccc(O)cc4)oc4cc(O)cc(O)c4c3=O)OC(COC3O[C@@H](C)[C@H](O)[C@@H](O)C3O)C(O)C2O)C(O)C(O)C1O (some centres undefined)	i	nt	i	nt	i	i	nt	nt	nt	nt
Cc1cc(O)c(C=O)c2c1C(=O)Oc1c(COC(=O)/C=C/C(=O)O)c(O)c(C(=O)O)c(C)c1O2	1.26µM	3.98µM	nt	i	nt	20µM	nt	i	11.2µM	nt
O=C(c1ccc2nc(-c3ccco3)c(-c3ccco3)nc2c1)N1CCN(c2ncccn2)CC1	?	i	i	?	44.7µM	i	?	i	?	i
CCCCC(=O)OCC(=O)[C@]1(O)Cc2c(O)c3c(c(O)c2[C@H](OC2CC(NC(=O)C(F)(F)F)C(O)C(C)O2)C1)C(=O)c1c(OC)cccc1C3=O (some centres undefined)	nt	nt	nt	i	nt	i	nt	nt	nt	nt
O=S(=O)(NC1CCCCC1)c1cccc(-c2nnc(-c3ccccc3)o2)c1	?	i	i	i	i	i	i	i	i	i
O=C(Cc1ccccc1Cl)Nc1ccc(S(=O)(=O)Nc2nccs2)cc1	i	nt	i	i	i	i	nt	nt	nt	nt
NC(=O)C(C1=CCCCC1)c1ccccc1 (centres undefined)	nt	nt	i	nt	i	nt	nt	nt	nt	nt
CC(C)NC(=O)N1CCC2(CC1)CCN(C(=O)c1ccncc1)CC2	i	i	nt	i	nt	?	nt	nt	nt	nt
O=c1c(OC2OC(CO)C(O)C(O)C2OC2OC(CO)C(O)C(O)C2OC2OC(CO)C(O)C(O)C2O)c(-c2ccc(O)c(O)c2)oc2cc(O)cc(O)c12 (centres undefined)	?	i	i	i	i	i	i	i	10µM	?
COc1c(-c2ccc(O)c(O)c2)oc2cc(O)cc(O)c2c1=O	?	17.8µM!	i	11.2µM!	31.6µM	i	?	i	?	i
SMILES	APE1 inh-1	RECQ1 helicase	ERG-DNA inh	BLM inh	WRN helicase inh	GCN5L2 inh	APE1 dye cs	Endo IV inh	APE1 inh-2	APE1 FP
CC(C)Nc1ccc(-c2nc(-c3ccccn3)no2)cc1[N+](=O)[O-]	nt	nt	i	i	nt	i	nt	nt	nt	nt
Cc1cc(C)nc(N2N=C(CSc3ccc(Cl)cc3)CC2=O)n1	2.82µM	i	i	i	i	i	i	i	?	i
FC(F)(F)c1ccccc1-c1nc(NC2CC2)c2ccccc2n1	i	i	nt	i	nt	i	nt	nt	nt	nt
OCc1cccc(-c2noc(-c3ccccc3F)n2)c1	i	nt	nt	nt	nt	nt	nt	nt	nt	nt
COc1cc(/C=C(\C#N)C(=O)c2ccc(O)c(O)c2)cc(I)c1O	5.97µM	0.891µM	i	nt	1.19µM	i	nt	i	?	nt
Fc1ccc(N2N=C(c3cccs3)CC2c2ccccc2)cc1 (centres undefined)	i	i	i	i	i	i	nt	nt	i	nt
CCc1nc2ccc(C(=O)Nc3ccc(NC(C)=O)cc3)cc2nc1CC	i	i	i	i	i	i	nt	nt	nt	nt
COc1cc(-c2ccc(N=Nc3ccc4c(S(=O)(=O)O)cc(S(=O)(=O)O)c(N)c4c3O)c(OC)c2)ccc1N=Nc1ccc2c(S(=O)(=O)O)cc(S(=O)(=O)O)c(N)c2c1O	1.41µM	4.47µM	nt	?	nt	3.98µM	nt	6.31µM!	1µM	nt
O=C(COc1ccc(S(=O)(=O)N2CCOCC2)cc1)N1CCOCC1	i	nt	i	nt	i	i	nt	nt	nt	nt
COc1ccc(N2C(=O)c3ccccc3C2O)cc1 (centres undefined)	i	nt	i	i	i	i	nt	nt	nt	nt
NC1=NC2C(N=C(Br)N2[C@@H]2O[C@H]3COP(=O)(O)O[C@@H]3[C@@H]2O)C(=O)N1 (some centres undefined)	i	i	nt	i	nt	i	nt	nt	nt	nt
